# Shown are actives, neighbours in structure and some others; about 3.1% of the full set was active somewhere.
# PAX8 reporter = inhibitors of PAX8-driven TPO luciferase reporter, primary screen, RMG-I cells, single concentration; SteadyGlo, 24 h; inhibition, % at 12.6 µM; 360,000 compounds, 1.2% hits;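 active = mean replicate inhibition at least 60% with every replicate also reaching 60%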;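 also: luciferase light reporting Pax8 driven TPO promoter activity; plate controls were median of neutral control wells for no effect and mitoxantrone controls for full effect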
# EWS-Fli block = EWS/Fli-driven NR0B1 reporter inhibitors, primary screen, A673 cells, NR0B1 luciferase, luminescence, MLPCN library | 350,000 compounds, 0.67% hits | AID 651661, 2012 | inhibition, % at 12.6 µM | viability-normalised;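 active = mean inhibition of at least 50% after viability correction, with every replicate also passing that limit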;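 also: firefly luciferase signal divided by Alamar Blue viability fluorescence both relative to DMSO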
# C2C12 statin = suppressors of statin myotoxicity in C2C12 myotubes, primary screen, cell-based, single point, plate reader; 330,000 compounds, 0.78% hits; AID 602340, 2012; C2C12 myotubes + simvastatin, ATP luminescence, 48 h; scaled: DMSO 0, geranylgeraniol control 100; rescue of ATP level, % at 7.49 µM;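 active = mean ATP rescue above about 67%, or every replicate alone reaching that limit, limit read from the data, passing the limit was not always enough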;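 also: myotubes were challenged with 10 µM simvastatin during compound exposure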
# INS-1E GSIS act = GLuc luminescence reporter in INS-1E cells, primary screen for activators of glucose-dependent secretion of insulin | INS-1E GLuc reporter insulin secretion, 2-3 h | activation, % at 16.6 µM | 370,000 compounds, 0.61% hits | AID 743287, 2014;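 active = lowest replicate activation of at least 40%, so every replicate reaches that level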;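 also: 0% = median of neutral control wells and 100% = median of IBMX positive control wells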
# Env fusion inh = inhibitors of HIV-1 Env-driven cell-cell fusion, primary screen, HeLa-JRFL effector, CEM21 target cells, luciferase. inhibition, % at 12.3 µM. 360,000 compounds, 1.1% hits. AID 651610, 2012;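 active = mean replicate inhibition score of at least 50 and every replicate individually at or above 50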;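 also: 0% = plate neutral controls and 100% = maraviroc near 300 nM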
# miR122 inh = miR-122 Renilla sensor signal increase in Huh7, primary screen, miR-122 inhibitor project, cell-based, single point, plate reader; activation (reporter increase), % at 12.5 µM; Huh7 miR-122 Renilla luciferase sensor, 48 h; neutral wells = 0, positive control = 100; 340,000 compounds, 0.3% hits;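 active = mean replicate activation score at least 90 and every replicate individually at or above 90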;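 also: higher luciferase means less miR-122 activity so hits act as miR-122 inhibitors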
# The depositor's hits bear a star; . = not tested or not shown; [ ] = remark or other dose.
SMILES,PAX8 reporter,EWS-Fli block,C2C12 statin,INS-1E GSIS act,Env fusion inh,miR122 inh
CCOc1ccc(CCNC(=O)CCNC(=O)c2ccco2)cc1OCC,-3,.,1,92*,13,0
COc1cc(C(=O)Nc2cccc(NC(=O)c3ccccc3)c2)cc(OC)c1OC,12,-3,-17,-19,5,-3
C[C@@H]1CCCCO[C@@H](CN(C)C(=O)c2ccccc2)[C@@H](C)CN([C@@H](C)CO)C(=O)c2cc(NC(=O)Nc3ccc(C(F)(F)F)cc3)ccc2O1,86*,-5,.,1,-5[16.7 µM],-5[16.7 µM]
C=CCc1cccc(/C=N/NC(=O)CCC(=O)Nc2ccc(C)cc2)c1O,35,.,.,225*,-13,-6
Cn1cc([N+](=O)[O-])c(C(=O)Nc2cc(Oc3ccccc3)cc([N+](=O)[O-])c2)n1,.,54*,.,1,-119,.
O=c1cc(-c2ccccc2Cl)oc2cccc(O)c12,-35,-35,4,.,-7,.

# High-throughput results from PubChem.
